# Reference: ChEMBL document CHEMBL3988442, “University of Dundee, Small-Polar-MMV Screening Library” (2021)
# For some of these results: Entries with a potency or affinity are not part of this list.
# Assays:
# Set-up in all cases: scale not given: direction of the effect not stated beside the values
# [1] = molecular target: Protein translocase subunit SecA (Escherichia coli (strain K12)) (UniProt P10408); assay: Assay to Identify E. coli SecA ATPase Inhibitors; type: functional; conditions: 30 µM
# [2] = molecular target: T1, Ubiquitin-activating enzyme e1, putative (Leishmania donovani (strain BPK282A1)) (UniProt E9BSI1); assay: Leishmania donovani Ubiquitin Activating Enzyme (LdE1); type: functional; conditions: 30 µM
# T1 sequence (whole entry): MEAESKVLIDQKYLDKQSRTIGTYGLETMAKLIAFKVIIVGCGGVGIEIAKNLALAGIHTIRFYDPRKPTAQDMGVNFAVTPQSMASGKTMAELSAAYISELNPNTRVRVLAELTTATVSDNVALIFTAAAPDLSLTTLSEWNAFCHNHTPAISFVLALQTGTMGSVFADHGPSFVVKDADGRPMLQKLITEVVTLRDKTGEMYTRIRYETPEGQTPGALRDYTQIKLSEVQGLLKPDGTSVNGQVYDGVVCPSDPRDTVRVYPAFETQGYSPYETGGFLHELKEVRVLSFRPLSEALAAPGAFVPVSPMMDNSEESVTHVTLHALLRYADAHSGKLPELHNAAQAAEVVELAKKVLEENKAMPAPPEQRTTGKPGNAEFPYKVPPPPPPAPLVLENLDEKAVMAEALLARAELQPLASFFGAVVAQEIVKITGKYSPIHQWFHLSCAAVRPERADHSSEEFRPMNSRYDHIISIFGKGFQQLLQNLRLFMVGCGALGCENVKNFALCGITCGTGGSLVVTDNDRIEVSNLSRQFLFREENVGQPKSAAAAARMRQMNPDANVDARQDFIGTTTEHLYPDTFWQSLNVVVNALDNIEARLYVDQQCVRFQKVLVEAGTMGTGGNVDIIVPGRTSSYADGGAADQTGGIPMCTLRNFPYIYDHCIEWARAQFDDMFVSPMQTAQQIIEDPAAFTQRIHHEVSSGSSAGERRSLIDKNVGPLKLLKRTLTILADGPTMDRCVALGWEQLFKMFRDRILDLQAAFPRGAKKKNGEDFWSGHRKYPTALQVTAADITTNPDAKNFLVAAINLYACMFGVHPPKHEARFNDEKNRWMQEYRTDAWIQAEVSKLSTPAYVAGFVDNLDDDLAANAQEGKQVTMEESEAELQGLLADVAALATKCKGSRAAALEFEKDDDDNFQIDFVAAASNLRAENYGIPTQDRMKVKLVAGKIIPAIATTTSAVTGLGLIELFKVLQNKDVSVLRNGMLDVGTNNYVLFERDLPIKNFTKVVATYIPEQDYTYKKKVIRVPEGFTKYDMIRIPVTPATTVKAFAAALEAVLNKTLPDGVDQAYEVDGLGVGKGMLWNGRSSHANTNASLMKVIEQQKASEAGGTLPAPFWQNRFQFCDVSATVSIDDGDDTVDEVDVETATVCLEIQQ
# [3] = molecular target: AMP-activated protein kinase, AMPK (Homo sapiens) (UniProt P54646+O43741+P54619+Q9UGJ0+Q9Y478+Q13131+Q9UGI9); assay: AMP-dependent Kinase enzyme assay. An in vitro enzyme assay that detects ADP turnover that is directly proportional to AMPK activity. This uses naive AMPK that is activated during the assay with MK-8722; type: functional; conditions: 30 µM
# [4] = molecular target: Sialic acid-binding Ig-like lectin 9 (Homo sapiens) (UniProt Q9Y336); assay: Hs-Siglec9 ALPHAscreen SOP 20170721; conditions: 10 µM
# Trypanosoma cruzi = assay: Trypanosoma cruzi phosphomannomutase and mannose-1-phosphate guanylyltransferase assay; type: functional; conditions: 10 µM
# [5] = molecular target: T2, Arginase-2, mitochondrial (Homo sapiens) (UniProt P78540); assay: in vitro enzyme assay to detect the production of urea directly proportional to the activity of Arginase II; type: functional; conditions: 33.3 µM; note: in the data most compounds retested in dose-response had high values
# T2 sequence (whole entry): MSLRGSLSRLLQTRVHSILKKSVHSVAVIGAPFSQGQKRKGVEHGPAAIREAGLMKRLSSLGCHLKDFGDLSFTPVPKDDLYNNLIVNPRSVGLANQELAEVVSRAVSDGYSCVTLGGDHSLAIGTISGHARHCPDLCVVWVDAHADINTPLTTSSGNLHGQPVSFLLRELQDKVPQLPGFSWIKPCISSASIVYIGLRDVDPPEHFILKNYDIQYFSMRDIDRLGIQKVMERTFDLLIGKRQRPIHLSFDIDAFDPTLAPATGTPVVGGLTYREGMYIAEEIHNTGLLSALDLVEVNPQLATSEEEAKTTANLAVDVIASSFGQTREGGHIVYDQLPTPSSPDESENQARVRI
# [6] = molecular target: T3, Proteasome subunit beta (Trypanosoma cruzi) (UniProt O96673); assay: Trypanosoma cruzi proteasome chymotrypsin-like activity (TcProtChymo) assay.; note: in the data most compounds retested in dose-response had high values; type: functional; conditions: 9.37 µM
# T3 sequence (whole entry): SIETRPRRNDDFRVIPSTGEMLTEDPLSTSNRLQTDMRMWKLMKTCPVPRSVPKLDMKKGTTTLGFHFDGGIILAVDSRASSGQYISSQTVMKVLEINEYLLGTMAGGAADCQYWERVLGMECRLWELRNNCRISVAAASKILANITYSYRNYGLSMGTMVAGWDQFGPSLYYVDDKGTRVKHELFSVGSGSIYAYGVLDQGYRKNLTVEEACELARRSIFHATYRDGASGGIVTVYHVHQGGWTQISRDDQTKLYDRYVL
# Homo sapiens = species: Homo sapiens; assay: To identify inhibition of the IFN signalling (Jak-Stat) pathway via expression of an eGFP reporter gene under the control of an IFN-stimulated response element (ISRE) containing MxA promoter.; type: functional; conditions: 30 µM
# [7] = molecular target: T4, Tyrosyl-tRNA synthetase, putative (Trypanosoma cruzi (strain CL Brener)) (UniProt Q4DSP6); assay: Trypanosoma cruzi tyrosyl tRNA synthetase (TcYRS) _High Tyrosine SOP; type: functional; conditions: 30 µM; note: in the data most compounds retested in dose-response had high values
# T4 sequence (whole entry): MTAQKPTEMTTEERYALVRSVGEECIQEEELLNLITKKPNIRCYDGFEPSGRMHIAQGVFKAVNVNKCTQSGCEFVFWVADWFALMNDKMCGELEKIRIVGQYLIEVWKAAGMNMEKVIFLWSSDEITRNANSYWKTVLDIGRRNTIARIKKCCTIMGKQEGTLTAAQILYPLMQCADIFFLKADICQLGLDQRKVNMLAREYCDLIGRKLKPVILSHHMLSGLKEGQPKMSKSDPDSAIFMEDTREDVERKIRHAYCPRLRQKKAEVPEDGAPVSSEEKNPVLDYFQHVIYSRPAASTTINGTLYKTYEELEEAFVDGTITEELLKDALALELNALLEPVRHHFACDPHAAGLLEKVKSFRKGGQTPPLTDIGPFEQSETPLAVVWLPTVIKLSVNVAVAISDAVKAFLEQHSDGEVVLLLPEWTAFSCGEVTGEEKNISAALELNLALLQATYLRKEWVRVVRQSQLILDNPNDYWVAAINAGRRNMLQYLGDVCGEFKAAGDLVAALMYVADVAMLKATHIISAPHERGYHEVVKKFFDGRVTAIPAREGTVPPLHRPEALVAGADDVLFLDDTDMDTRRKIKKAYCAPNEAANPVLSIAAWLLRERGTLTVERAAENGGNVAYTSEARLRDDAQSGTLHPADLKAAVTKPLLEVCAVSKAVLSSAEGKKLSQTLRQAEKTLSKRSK
# [8] = molecular target: T4, Tyrosyl-tRNA synthetase, putative (Trypanosoma cruzi (strain CL Brener)); assay: Trypanosoma cruzi tyrosyl tRNA synthetase (TcYRS) SOP; type: functional; conditions: 30 µM
# [9] = molecular target: Chromo domain-containing protein 1 (Saccharomyces cerevisiae (strain ATCC 204508 / S288c) (Baker's yeast)) (UniProt P32657); assay: ScCHD-1 Enzyme Inhibition Assay; type: functional; conditions: 30 µM; note: in the data most compounds retested in dose-response had high values
# Sequence of Chromo domain-containing protein 1 (Saccharomyces cerevisiae (strain ATCC 204508 / S288c) (Baker's yeast)) (P32657 whole entry, the tested form may be a part): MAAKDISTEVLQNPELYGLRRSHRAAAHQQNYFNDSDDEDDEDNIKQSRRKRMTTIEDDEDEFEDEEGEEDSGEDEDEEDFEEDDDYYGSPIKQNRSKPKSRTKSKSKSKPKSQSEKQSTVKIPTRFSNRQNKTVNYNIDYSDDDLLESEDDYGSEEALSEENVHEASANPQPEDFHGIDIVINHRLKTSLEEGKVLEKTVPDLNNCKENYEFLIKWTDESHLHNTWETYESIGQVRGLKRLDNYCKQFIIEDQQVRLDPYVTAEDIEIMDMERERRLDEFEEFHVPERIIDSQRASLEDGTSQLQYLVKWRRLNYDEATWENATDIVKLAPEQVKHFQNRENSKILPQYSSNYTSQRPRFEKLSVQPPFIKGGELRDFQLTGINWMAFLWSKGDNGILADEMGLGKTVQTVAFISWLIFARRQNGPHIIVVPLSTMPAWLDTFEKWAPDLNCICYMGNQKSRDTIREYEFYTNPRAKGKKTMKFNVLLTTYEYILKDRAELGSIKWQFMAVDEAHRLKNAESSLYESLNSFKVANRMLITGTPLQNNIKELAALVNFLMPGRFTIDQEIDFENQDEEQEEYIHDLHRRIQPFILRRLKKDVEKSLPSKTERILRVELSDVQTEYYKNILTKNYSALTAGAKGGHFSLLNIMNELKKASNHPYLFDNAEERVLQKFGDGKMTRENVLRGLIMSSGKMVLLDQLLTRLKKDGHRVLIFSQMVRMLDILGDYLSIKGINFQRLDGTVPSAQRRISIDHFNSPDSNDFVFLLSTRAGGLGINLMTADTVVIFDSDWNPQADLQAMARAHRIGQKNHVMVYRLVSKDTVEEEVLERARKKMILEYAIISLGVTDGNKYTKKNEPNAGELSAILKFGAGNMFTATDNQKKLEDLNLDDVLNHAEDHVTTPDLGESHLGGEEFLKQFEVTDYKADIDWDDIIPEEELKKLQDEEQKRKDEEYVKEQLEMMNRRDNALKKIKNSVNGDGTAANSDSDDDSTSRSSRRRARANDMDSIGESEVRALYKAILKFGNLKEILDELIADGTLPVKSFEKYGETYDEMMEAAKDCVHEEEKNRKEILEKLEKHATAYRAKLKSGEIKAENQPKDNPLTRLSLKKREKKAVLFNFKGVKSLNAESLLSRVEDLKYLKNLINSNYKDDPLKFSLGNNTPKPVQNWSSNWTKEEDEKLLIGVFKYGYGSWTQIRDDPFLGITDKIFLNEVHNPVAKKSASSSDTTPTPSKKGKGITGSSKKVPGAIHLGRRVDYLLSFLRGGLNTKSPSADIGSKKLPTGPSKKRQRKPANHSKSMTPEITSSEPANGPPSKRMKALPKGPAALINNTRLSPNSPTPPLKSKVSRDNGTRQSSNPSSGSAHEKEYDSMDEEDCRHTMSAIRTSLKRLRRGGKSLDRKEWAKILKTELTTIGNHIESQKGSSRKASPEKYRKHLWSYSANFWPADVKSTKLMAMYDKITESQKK
# Sequence of Sialic acid-binding Ig-like lectin 9 (Homo sapiens) (Q9Y336 whole entry): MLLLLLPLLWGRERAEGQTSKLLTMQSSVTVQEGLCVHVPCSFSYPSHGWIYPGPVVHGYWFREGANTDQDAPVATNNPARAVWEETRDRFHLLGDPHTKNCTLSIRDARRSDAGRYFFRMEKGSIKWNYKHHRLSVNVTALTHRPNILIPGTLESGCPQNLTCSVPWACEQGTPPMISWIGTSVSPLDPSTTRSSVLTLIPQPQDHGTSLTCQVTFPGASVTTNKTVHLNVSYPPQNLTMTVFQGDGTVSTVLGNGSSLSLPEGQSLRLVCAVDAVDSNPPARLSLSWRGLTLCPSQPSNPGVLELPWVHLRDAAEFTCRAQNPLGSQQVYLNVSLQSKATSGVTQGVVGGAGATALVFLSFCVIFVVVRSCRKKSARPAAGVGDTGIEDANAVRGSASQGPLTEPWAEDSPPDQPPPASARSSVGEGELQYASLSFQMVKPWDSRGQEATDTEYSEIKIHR
# Sequence of Protein translocase subunit SecA (Escherichia coli (strain K12)) (P10408 whole entry): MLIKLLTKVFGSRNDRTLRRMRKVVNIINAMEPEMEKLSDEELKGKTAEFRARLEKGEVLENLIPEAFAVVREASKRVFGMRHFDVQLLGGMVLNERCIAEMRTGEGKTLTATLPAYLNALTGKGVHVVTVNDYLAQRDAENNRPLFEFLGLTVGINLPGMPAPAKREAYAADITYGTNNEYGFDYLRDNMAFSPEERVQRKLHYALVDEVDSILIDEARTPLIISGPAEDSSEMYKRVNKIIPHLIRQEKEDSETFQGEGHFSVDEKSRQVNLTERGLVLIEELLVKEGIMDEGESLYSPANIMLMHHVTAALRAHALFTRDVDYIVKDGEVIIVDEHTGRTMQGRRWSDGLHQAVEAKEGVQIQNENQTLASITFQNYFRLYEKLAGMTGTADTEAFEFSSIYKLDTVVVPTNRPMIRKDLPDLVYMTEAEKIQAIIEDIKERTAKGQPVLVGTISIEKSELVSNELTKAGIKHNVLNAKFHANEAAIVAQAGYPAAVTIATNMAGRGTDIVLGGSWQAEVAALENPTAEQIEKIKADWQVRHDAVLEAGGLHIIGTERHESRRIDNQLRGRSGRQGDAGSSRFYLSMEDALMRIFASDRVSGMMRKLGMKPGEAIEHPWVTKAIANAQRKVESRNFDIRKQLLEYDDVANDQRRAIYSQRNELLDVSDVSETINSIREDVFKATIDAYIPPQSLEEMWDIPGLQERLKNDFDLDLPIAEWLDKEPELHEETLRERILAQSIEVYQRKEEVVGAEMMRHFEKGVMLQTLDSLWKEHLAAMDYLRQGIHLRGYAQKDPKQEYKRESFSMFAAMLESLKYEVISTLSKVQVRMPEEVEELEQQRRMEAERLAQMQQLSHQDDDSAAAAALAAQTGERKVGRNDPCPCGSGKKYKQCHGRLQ
SMILES,Percent Effect [1],Percent Effect [2],Percent Effect [3],Percent Effect [4],Percent Effect (Trypanosoma cruzi),Percent Effect [5],Percent Effect [6],Percent Effect (Homo sapiens),Percent Effect [7],Percent Effect [8],Percent Effect [9]
COC(=O)C1CCN(C(=O)CN2CCN(c3cccc(C)c3)CC2)CC1,-1.93%,2.74%,1.05%,3.16%,-7.54%,-1.6%,8.65%,0.408%,5.21%,16.1%,-1.41%
Cc1cc(CN2CCN(c3nn4cc(C)nc4s3)CC2)on1,-0.836%,16.5%,4.65%,3%,-0.923%,0.215%,20.4%,6.94%,7.29%,15.2%,-20.7%
COCCC(=O)N1CC[C@@H](N(C)C)[C@@H]1Cc1ccccc1,-3.9%,5.33%,10.6%,4.93%,-0.394%,-1.17%,5.37%,-2.67%,5.32%,6.41%,-0.866%
COCC1c2c(cnn2CC2CC2)CCN1Cc1ccc(OC)cc1 (stereo not given),0.566%,-5.33%,-0.782%,3.28%,-0.772%,-53.2%,9.23%,91.4%,-4.17%,2.5%,-3.58%
Cc1cccc(C2(CNC(=O)CCN3C(=O)CCC3=O)CCCC2)c1,-5.2%,10.1%,1.38%,0.402%,5.95%,-4.56%,3.36%,8.93%,9.36%,13.9%,-5.07%
CCc1nc2n(n1)CC(NCC(=O)Nc1ccc(Cl)cn1)CC2 (stereo not given),-0.524%,10.1%,-6.65%,-1.69%,-7.65%,3.04%,5.82%,12.9%,0.493%,3.8%,-7.63%
CC(C)CN1CCCn2nc(CNC(=O)c3cccnc3O)cc2C1,-5.79%,21.3%,-6.62%,22.5%,6.52%,5.73%,13.2%,13.9%,6.01%,18.5%,-7.12%
Cc1ccc(N2CCN(C(=O)COc3nccc(C)n3)CC2)nn1,-4.66%,21.9%,-13.9%,17.7%,7.44%,6.36%,11.4%,16%,7.53%,17.5%,-9.03%
CC(C)C(=O)N1CCC(c2nc(O)cc(-c3ccncc3)n2)CC1,-5%,25.7%,5.51%,-2.98%,3.16%,-2.09%,10.9%,14.4%,5.38%,11.7%,-14.2%
O=C(NCC1CC1)C1CSCN1S(=O)(=O)c1cccc(F)c1 (stereo not given),-1.87%,8.22%,-0.192%,-1.84%,2.94%,-0.455%,25%,-0.563%,4.3%,12.5%,-3.76%
COC(=O)c1ccc(N2CCN(CCC(=O)NC(N)=O)C(C)C2)cc1 (stereo not given),-5.21%,15.8%,-4.81%,0.77%,-5.51%,-0.719%,-2.45%,5.46%,5.42%,13.6%,2.67%
COc1ccc(CNCc2c(C)nn(C)c2N2CCOCC2)cc1,-5.07%,18.2%,-11.5%,0.605%,3.82%,0.21%,14.5%,-34.5%,8.57%,21.2%,-13%
Cc1ccc(S(=O)(=O)NC(=O)c2cccc(OCC(N)=O)c2)s1,-3.68%,20.2%,-5.82%,-5.61%,0.0944%,4.18%,12%,4.54%,6.4%,13.9%,-5.68%
Nc1nccc(N2CCC(Cc3ccccc3Cl)(C(=O)O)CC2)n1,-1.91%,16.2%,-3.46%,22.5%,6.56%,9.52%,18.1%,-0.891%,5.82%,21.9%,-7.9%
Cc1nc(CN2CCN(C(=O)COCc3ccccc3)CC2)no1,-3.03%,5.41%,-6.7%,10.7%,5.96%,0.744%,9.19%,-1.99%,-2.15%,3.7%,-7.9%
COCCN1CC[C@@H]2O[C@@H](COCC(=O)N3CCCC3)CC[C@@H]21,-3.65%,5.48%,-6.36%,2.85%,7.94%,-3.99%,3.85%,-31.2%,7.29%,13.6%,-5.05%
O=C(CN1CCc2cncnc2C1)NCCOc1ccccc1,-4.25%,21.1%,-16.1%,-13.3%,-2.33%,-12.9%,0.592%,0.604%,25.1%,25.9%,-2.98%
CCc1nc(CN2CCN(C(=O)COCc3ccccc3)CC2)no1,-6.48%,8.11%,-6.87%,35%,4.4%,25.1%,10.7%,-6.99%,2.15%,8.64%,-11.6%
COC(=O)c1cc(OCC2CCC2)cc(C(=O)N[C@H]2CC[C@H](O)CC2)c1,-8.61%,0%,-13.1%,12.3%,-5.09%,-0.455%,2.66%,32.3%,0%,0%,0.449%
Cc1csc(C2CCCN(C(=O)c3cnc4n[nH]c(C)c4c3)C2)n1 (stereo not given),-3.7%,10.8%,-5.48%,6.11%,2.36%,-2%,2.7%,16.8%,7.39%,18.5%,-8.83%
